In PubChem BioAssay (NCI):
Compounds without any hit were thinned out: in the full panel of roughly 79,000, 15% have a hit. Active and inactive are the calls of the source. No stated cut-off is given here; in the data, active means growth inhibition above about 70%; inactive means the rest.

Legend:
[1] = NCI Yeast Anticancer Drug Screen. Data for the rad52 strain (AID 147);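 further: 0% = growth of vehicle-treated control cultures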; conditions: S. cerevisiae rad52 mutant growth inhibition, hits give high values
How it was run: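 Measured: yeast growth inhibition. System: strain with a defined DNA damage repair alteration. Reference: vehicle-treated control cultures.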

[2] = NCI Yeast Anticancer Drug Screen. Data for the wt1 strain (AID 149);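 further: 0% = growth of vehicle-treated wt1 cultures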; conditions: S. cerevisiae wt1 strain (SPY 50644) growth inhibition, hits give high values
How it was run: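 Growth inhibition read against vehicle controls after compound exposure of the wt1 yeast strain.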

[3] = NCI Yeast Anticancer Drug Screen. Data for the rad50EPP+ strain (AID 151);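 further: 0% = growth of vehicle-treated control cultures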; conditions: S. cerevisiae rad50 mutant strain, hits give high values
How it was run: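 One strain with a rad50 alteration (rad50EPP+) was compound-treated, its growth then compared to that of vehicle controls.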

[4] = NCI Yeast Anticancer Drug Screen. Data for the rad50 strain (AID 155);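 further: 0% = growth of vehicle-only cultures of the same strain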; conditions: S. cerevisiae rad50 strain growth inhibition, hits give high values
How it was run: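 Readout: growth inhibition relative to vehicle-treated cultures. Compound exposure was carried out in a genetically defined yeast strain deficient in DNA damage repair.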

[5] = NCI Yeast Anticancer Drug Screen. Data for the mec2-1 strain (AID 157); conditions: S. cerevisiae mec2-1 strain, hits give high values
How it was run: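 Test agents were screened against the mec2-1 yeast strain, with defined DNA repair or cell cycle alteration. Growth was scored as inhibition against vehicle-only controls.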

[6] = NCI Yeast Anticancer Drug Screen. Data for the rad14 strain (AID 159);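 further: 0% = growth of vehicle-treated control cultures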; conditions: S. cerevisiae rad14 strain growth inhibition, hits give high values
How it was run: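 Growth inhibition vs vehicle controls; genetically altered yeast strain (DNA damage repair defect) treated with test compounds.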

[7] = NCI Yeast Anticancer Drug Screen. Data for the sgs1 mgt1 strain (AID 161);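 further: 0% = growth of cultures given vehicle only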; conditions: S. cerevisiae sgs1 mgt1 strain, hits give high values
How it was run: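 Mutant yeast exposed to compound; growth scored against vehicle-only wells.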

[8] = NCI Yeast Anticancer Drug Screen. Data for the CLN2oe strain (AID 163);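 further: 0% = growth of vehicle-only control cultures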; conditions: S. cerevisiae CLN2oe strain, hits give high values
How it was run: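 Here, growth inhibition in a cell-cycle-altered yeast strain after compound exposure was quantified against vehicle control growth.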

[9] = NCI Yeast Anticancer Drug Screen. Data for the cln2 rad14 strain (AID 165);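 further: 0% = growth equal to vehicle treated cultures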; conditions: S. cerevisiae cln2 rad14 strain, hits give high values
How it was run: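 Growth of compound-exposed yeast (cln2 rad14 genotype) measured and expressed as inhibition relative to vehicle.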

[10] = NCI Yeast Anticancer Drug Screen. Data for the bub3 strain (AID 167); conditions: S. cerevisiae bub3 mutant strain, hits give high values
How it was run: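 Readout: yeast growth inhibition, expressed relative to vehicle-only wells. The test organism is a mutant strain from a panel with lesions in DNA repair or checkpoint genes.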

[11] = NCI Yeast Anticancer Drug Screen. Data for the wt2 strain (AID 169);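 further: 0% = growth of vehicle-treated yeast cultures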; conditions: S. cerevisiae wt2 strain growth inhibition, hits give high values
How it was run: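 Genetically defined yeast strains from a DNA-repair/cell-cycle panel were used. Compound-exposed yeast growth was measured, and the inhibition was calculated relative to vehicle treatment.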

[12] = NCI Yeast Anticancer Drug Screen. Data for the mlh1 strain (AID 171);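 further: 0% = growth of vehicle-treated control cultures of the same strain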; conditions: S. cerevisiae mlh1 strain growth inhibition, hits give high values
How it was run: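 Here the genetically defined yeast mutant is grown with each compound, and the extent to which its growth falls below that of vehicle-exposed cells is reported.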

[13] = NCI Yeast Anticancer Drug Screen. Data for the sgs1 strain (AID 173);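 further: 0% = growth of vehicle-only control cultures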; conditions: S. cerevisiae sgs1 mutant, hits give high values
How it was run: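 Relative growth inhibition, referenced to vehicle, was determined in a yeast strain with a defined alteration affecting DNA damage repair or cell cycle control after compound exposure.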

[14] = NCI Yeast Anticancer Drug Screen. Data for the mlh1 rad18 strain (AID 175); conditions: S. cerevisiae mlh1 rad18 strain growth inhibition, hits give high values
How it was run: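 In this whole-cell yeast screen, a strain with altered DNA damage repair is challenged with compound, and its growth is measured against matched vehicle-treated controls.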

[15] = NCI Yeast Anticancer Drug Screen. Data for the rad18 strain (AID 177); conditions: S. cerevisiae rad18 mutant growth inhibition, hits give high values
How it was run: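 Screen uses a yeast strain with a defined lesion in DNA damage repair; compound effect is read as loss of growth compared to untreated vehicle cultures.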

[16] = at 5.0 µM (retest, dose inferred, filed as 0.5)
[17] = at 50.0 µM (retest, dose inferred, filed as 5.0)

Measured: growth inhibition

COC(=O)C(=O)c1c(-c2ccc(Cl)c(Cl)c2)[nH]c2[nH]n(-c3ccccc3)c(=O)c2c1=O
active: [3]; at 100.0 µM 76% | [4]; [17] 85% | [4]; at 50.0 µM 93.1% | [5]; at 50.0 µM 82.8% | [7]; [17] 83% | [9]; [17] 81% | [9]; at 50.0 µM 87.5% | [10]; [17] 84% | [10]; at 50.0 µM 82.5% | [14]; [17] 80% | [14]; at 50.0 µM 94.5% | [15]; at 100.0 µM 77%
inactive: [1]; at 1.2 µM -2% | [1]; at 3.7 µM -5% | [1]; at 11.0 µM 37% | [1]; at 33.0 µM 55% | [1]; at 100.0 µM 61% | [2]; at 1.2 µM -1% | [2]; at 3.7 µM -3% | [2]; at 11.0 µM 24% | [2]; at 33.0 µM 54% | [2]; at 100.0 µM 55% | [3]; at 1.2 µM 2% | [3]; at 3.7 µM 0% | [3]; at 11.0 µM 24% | [3]; at 33.0 µM 56% | [4]; at 1.2 µM 0% | [4]; at 3.7 µM 27% | [4]; [16] -5% | [4]; at 11.0 µM 22% | [4]; at 33.0 µM 40% | [4]; at 100.0 µM 65% | [5]; at 1.2 µM -2% | [5]; at 3.7 µM -7% | [5]; [16] -7% | [5]; at 11.0 µM 40% | [5]; at 33.0 µM 57% | [5]; [17] 9% | [5]; at 100.0 µM 63% | [6]; at 1.2 µM -1% | [6]; at 3.7 µM -1% | [6]; at 11.0 µM 46% | [6]; at 33.0 µM 62% | [6]; at 100.0 µM 61% | [7]; [16] -3% | [7]; at 50.0 µM 43% | [8]; at 1.2 µM -6% | [8]; at 3.7 µM -13% | [8]; at 11.0 µM 64% | [8]; at 33.0 µM 64% | [8]; at 100.0 µM 58% | [9]; [16] -11% | [10]; at 1.2 µM -3% | [10]; at 3.7 µM -2% | [10]; [16] -38% | [10]; at 11.0 µM 51% | [10]; at 33.0 µM 54% | [10]; at 100.0 µM 55% | [11]; at 1.2 µM 0% | [11]; at 3.7 µM 5% | [11]; at 11.0 µM 44% | [11]; at 33.0 µM 57% | [11]; at 100.0 µM 56% | [12]; at 1.2 µM -2% | [12]; at 3.7 µM -3% | [12]; at 11.0 µM 36% | [12]; at 33.0 µM 57% | [12]; at 100.0 µM 57% | [13]; at 1.2 µM -1% | [13]; at 3.7 µM -1% | [13]; at 11.0 µM 60% | [13]; at 33.0 µM 61% | [13]; at 100.0 µM 65% | [14]; [16] -7% | [15]; at 1.2 µM -3% | [15]; at 3.7 µM -2% | [15]; at 11.0 µM 3% | [15]; at 33.0 µM 49%

COc1cc2c(cc1O)[C@H](C)C(c1ccccc1OC)O2 (stereo partly specified)
inactive: [1]; at 1.2 µM -41% | [1]; at 3.7 µM -34% | [1]; at 11.0 µM -31% | [1]; at 33.0 µM -19% | [2]; at 1.2 µM -11% | [2]; at 3.7 µM -13% | [2]; at 11.0 µM -13% | [2]; at 33.0 µM -17% | [3]; at 1.2 µM -39% | [3]; at 3.7 µM -68% | [3]; at 11.0 µM -54% | [3]; at 33.0 µM -8% | [3]; at 100.0 µM 19% | [4]; at 1.2 µM -4% | [4]; at 3.7 µM -2% | [4]; [16] -13% | [4]; at 11.0 µM -8% | [4]; at 33.0 µM 4% | [4]; [17] 4% | [4]; at 50.0 µM 15.5% | [5]; at 1.2 µM -27% | [5]; at 3.7 µM -15% | [5]; [16] -44% | [5]; at 11.0 µM -20% | [5]; at 33.0 µM 6% | [5]; [17] 13% | [5]; at 50.0 µM 17.6% | [6]; at 1.2 µM -7% | [6]; at 3.7 µM -11% | [6]; at 11.0 µM -11% | [6]; at 33.0 µM 7% | [7]; [16] -16% | [7]; [17] 59% | [7]; at 50.0 µM 68% | [8]; at 1.2 µM 14% | [8]; at 3.7 µM 9% | [8]; at 11.0 µM 5% | [8]; at 33.0 µM 18% | [9]; [16] 26% | [9]; [17] 24% | [9]; at 50.0 µM 29.9% | [10]; at 1.2 µM 24% | [10]; at 3.7 µM 32% | [10]; [16] 20% | [10]; at 11.0 µM 22% | [10]; at 33.0 µM 55% | [10]; at 50.0 µM 62.4% | [11]; at 1.2 µM -26% | [11]; at 3.7 µM -32% | [11]; at 11.0 µM -26% | [11]; at 33.0 µM -4% | [12]; at 1.2 µM 17% | [12]; at 3.7 µM 24% | [12]; at 11.0 µM -2% | [12]; at 33.0 µM 47% | [13]; at 1.2 µM -10% | [13]; at 3.7 µM -17% | [13]; at 11.0 µM -12% | [13]; at 33.0 µM 10% | [14]; [16] 1% | [14]; [17] 22% | [14]; at 50.0 µM 19.6% | [15]; at 1.2 µM -9% | [15]; at 3.7 µM -22% | [15]; at 11.0 µM 11% | [15]; at 33.0 µM 20%
active: [1]; at 100.0 µM 96% | [2]; at 100.0 µM 96% | [4]; at 100.0 µM 96% | [5]; at 100.0 µM 95% | [6]; at 100.0 µM 96% | [8]; at 100.0 µM 97% | [10]; [17] 81% | [10]; at 100.0 µM 97% | [11]; at 100.0 µM 96% | [12]; at 100.0 µM 97% | [13]; at 100.0 µM 96% | [15]; at 100.0 µM 94%
